A short description of test [1]: qHTS assay to identify small molecule agonists of the sonic hedgehog signaling (Shh) pathway (AID 1259368; calls by dose curve; further: series mostly up to about 92 µM; nearly all actives have a fitted effect of over 15% in size). The gist of the method:
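NIH/3T3-derived 3T3Gli1-Luc cells carrying a stably integrated Gli1 response element–firefly luciferase reporter were plated, left 4 hr at 37 C, then given compounds in DMSO for 24 hr. Luminescence was read 30 min after adding luciferase reagent.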
On the technique in general: Quantitative high-throughput screening tests each substance at several concentrations.

A short description of test [2]: qHTS assay to identify small molecule antagonists of the sonic hedgehog signaling (Shh) pathway (AID 1259369; calls by dose curve; further: nearly all actives have a fitted effect of over 45% in size; further: potency means the concentration at half of the fitted maximal effect). The gist of the method:
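NIH/3T3-derived 3T3Gli1-Luc cells with stably integrated Gli1-Luc reporter were preincubated 4hr at 37 C, then given compounds in DMSO plus Shh conditioned medium and incubated 24hr. Firefly luciferase luminescence read after 30min reagent at room temperature.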

Test [3] in a line: qHTS assay to identify small molecule agonists of the estrogen receptor beta (ER-beta) signaling pathway - cell viability counter screen (AID 1259380). Further: nearly all actives have a fitted effect of over 30% in size. Further: potency means the concentration at half of the fitted maximal effect. The gist of the method: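 ER-beta-UAS-bla HEK293T cells in medium with 2% charcoal-stripped FBS were preincubated 6 hr at 37C, dosed with compound in DMSO for 16 hr, then after the bla read, CellTiter-Glo was added for 30 min at room temperature; luminescence recorded.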

A short description of test [4]: qHTS assay to identify small molecule antagonists of the estrogen receptor beta (ER-beta) signaling pathway - cell viability counter screen (AID 1259382).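 Further: HEK293T cells carrying ER-beta-UAS-bla reporter stimulated with estradiol; series mostly up to about 92 µM; nearly all actives have a fitted effect of over 55% in size.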 The gist of the method:
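ER-beta-UAS-bla HEK293T cells (2,000/well, 2% charcoal-stripped FBS) were pre-incubated 6 hr at 37C, then given compound plus 1nM final 17-beta-estradiol for 16 hr. Viability was read in the same wells by CellTiter-Glo luminescence after 30 min at room temperature.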

Test [5] has as its target Estrogen receptor (Homo sapiens) (UniProt P03372). In words: qHTS assay to identify small molecule agonists of the estrogen receptor alpha (ER-alpha) signaling pathway in the presence of an antagonist (AID 1259383; calls by dose curve; further: top concentration of the series differs between compounds; nearly all actives have a fitted effect of over 15% in size). Summed up:
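VM7Luc4E2 cells (endogenous full-length ER-alpha, 4×ERE-luciferase) were precultured 5 days in phenol red-free medium with 10% charcoal-stripped FBS, given 10.0nM ICI-182,780 (final), then treated with compounds at 15 concentrations for 22hr at 37C; luminescence read with ONE-Glo.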

Test [6] in a line: qHTS assay to identify small molecule agonists or antagonists of the thyroid stimulating hormone receptor (TSHR) signaling pathway - wild type cell line counter screen (AID 1259384; calls by dose curve). The gist of the method: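 Counter screen in untransfected Hek293: compounds (15-point titration, triplicate) plus phosphodiesterase inhibitor Ro20-1724 added after 18 h plating; 30 min RT. Intracellular cAMP via competitive d2/cryptate immunoassay, 1 h incubation.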

In test [7] the target is Thyrotropin receptor (Homo sapiens) (UniProt P16473). In words: qHTS assay to identify small molecule antagonists of the thyroid stimulating hormone receptor (TSHR) signaling pathway (AID 1259385; calls by dose curve; further: nearly all actives have a fitted effect of over 20% in size). Summed up:
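Antagonist mode: compound-treated TSHR-expressing HEK293 cells were stimulated with 1.5 ng/mL TSH (final) in presence of Ro20-1724 for 30 min at RT. HTRF cAMP detection after 1 h; each compound tested at 15 concentrations, triplicate.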

The nature of test [8]: qHTS assay to identify small molecule agonists of the estrogen receptor alpha (ER-alpha) signaling pathway in the presence of an antagonist - cell viability counter screen (AID 1259386).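 Further: series mostly up to about 92 µM; cells exposed to compounds for 22 h at 37 °C before the viability read; nearly all actives have a fitted effect of over 30% in size.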 Summed up: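 VM7Luc4E2 cells (endogenous full-length ER-alpha, 4×ERE-luciferase) were held 5 days in phenol red-free medium with 10% charcoal-stripped FBS, plated, then given 10.0nM ICI-182,780 and compounds at 15 concentrations for 22hr at 37C; viability read by CellTiter-Fluor fluorescence.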

Test [9] has as its target Progesterone receptor (Homo sapiens) (UniProt P06401). The experiment in a line: qHTS assay to identify small molecule agonists of the progesterone receptor (PR) signaling pathway (AID 1346784; calls by dose curve; further: nearly all actives have a fitted effect of over 30% in size). Summed up:
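Beta-lactamase reporter read-out: after 16 hr compound treatment at 37C and a further 2 hr at room temperature with LiveBLAzer B/G FRET substrate, fluorescence was measured in PR-UAS-bla HEK 293T cells grown in 2% charcoal-stripped serum.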

Test [10] has the same target. In words: qHTS assay to identify small molecule antagonists of the progesterone receptor (PR) signaling pathway (AID 1346795; active means well fitted inhibition curve with a large enough effect in the signal ratio in the repeat runs, not every such curve was filed as active; the % refers to the signal ratio). The gist of the method:
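Read-out is fluorescence from the LiveBLAzer B/G FRET substrate, cleaved by a UAS-controlled beta-lactamase in PR-UAS-bla HEK293T cells after 16 hr exposure to compound plus 1 nM promegestone (final), followed by 2 hr at room temperature.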

The nature of test [11]: qHTS assay to identify small molecule antagonists of the progesterone receptor (PR) signaling pathway - cell viability counter screen (AID 1346798).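 Further: HEK293T PR-UAS-bla cells stimulated with the agonist R5020; series mostly up to about 92 µM; nearly all actives have a fitted effect of over 50% in size.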 The gist of the method:
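HEK293T PR-UAS-bla, 2% charcoal-stripped FBS; 4 hr pre-plate; cpd + R5020, 16 h 37C; LiveBLAzer read first; then CellTiter-Glo 30 min RT, luminescence.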

Test [12] is described as follows: qHTS assay to identify small molecule agonists of the TGF-beta/Smad signaling pathway - cell viability counter screen (AID 1346829). Further: top concentration of the series differs between compounds; nearly all actives have a fitted effect of over 45% in size. The gist of the method:
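Here the cytotoxicity of library compounds is measured in SBE-bla HEK 293T cells treated for 5 hr, using CellTiter-Glo added to wells already read for the beta-lactamase reporter.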

The nature of test [13]: qHTS assay to identify small molecule agonists of the TGF-beta/Smad signaling pathway (AID 1346859; active means well fitted activation curve with a large enough effect in the signal ratio in the repeat runs, not every such curve was filed as active; the % refers to the signal ratio; further: series mostly up to about 77 µM). Summed up: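 SBE-bla HEK 293T, 4,000 cells/well, plated o/n; cpd in DMSO, 5 hr, 37 C/5% CO2; B/G FRET substrate 2 hr RT; ex 405, em 460/530 nm.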
Test [14] addresses Thyrotropin-releasing hormone receptor (Homo sapiens) (UniProt P34981). The experiment in a line: qHTS assay to identify small molecule antagonists of the thyrotropin-releasing hormone receptor (TRHR) signaling pathway (AID 1346877; active means well fitted inhibition curve with a large enough effect in the repeat runs, not every such curve was filed as active; further: series mostly up to about 51 µM). Summed up: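 TRHR-expressing HEK293 cells were seeded, cultured 18 h at 37 °C, then loaded with calcium dye for 2 h. Compounds were pre-incubated 5 min at room temperature before 1 nM TRH (final) was added, and kinetic fluorescence was recorded for 3 min.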

Test [15] in a line: qHTS assay to identify small molecule agonists of the progesterone receptor (PR) signaling pathway - cell viability counter screen (AID 1346799; calls by dose curve; further: nearly all actives have a fitted effect of over 45% in size). The gist of the method:
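Luminescence from CellTiter-Glo, added after the beta-lactamase FRET read in the same wells, gave cytotoxicity in PR-UAS-bla HEK293T cells treated with compounds for 16 hr at 37C.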

A short description of test [16]: qHTS assay to identify small molecule antagonists of the TGF-beta/Smad signaling pathway - cell viability counter screen (AID 1346824). Further: nearly all actives have a fitted effect of over 50% in size. The gist of the method:
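Cytotoxicity counter-screen run in the same wells as the beta-lactamase Smad reporter read: CellTiter-Glo luminescence after 30 min at room temperature. HEK 293T SBE-bla cells had 5 hr compound exposure at 37 C with TGF-beta1 (0.25 ng/mL stock).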

Test [17] addresses Estrogen receptor beta (Homo sapiens) (UniProt Q92731). The experiment in a line: qHTS assay to identify small molecule agonists of the estrogen receptor beta (ER-beta) signaling pathway (AID 1259377; active means well fitted activation curve with a large enough effect in the signal ratio in the repeat runs, not every such curve was filed as active; the % refers to the signal ratio). The gist of the method: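 HEK293T ER-beta-UAS-bla; 2% charcoal-stripped FBS; cells pre-incubated 6 hr, compound 16 hr, 37C/5% CO2; LiveBLAzer B/G FRET substrate 2 h RT; fluorescence intensity read.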

Test [18] can be described thus: qHTS assay to identify small molecule agonists of the androgen receptor (AR) signaling pathway in the presence of an antagonist - cell viability counter screen (AID 1259379).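 Further: MDA-kb2 human breast cancer cells carrying an MMTV luciferase reporter; series mostly up to about 92 µM; nearly all actives have a fitted effect of over 25% in size.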 Summed up: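 MDA-kb2 human breast carcinoma cells (stable MMTV-luciferase, AR/GR responsive) were seeded 3,000 cells/well, pre-incubated 5 hr at 37C without CO2, then given 3.0uM nilutamide and compounds at 15 concentrations for 16 hr. Viability was read by CellTiter-Fluor fluorescence.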

Structures are written as SMILES. Several values for one entry are separate records, joined by “and”; a condition that tells them apart may be missing. Equal values may be shown once. Inconclusive results are not listed. The source holds several records for some structures; these can differ, active in one and inactive in another. Activity calls are given as the source filed them. Unless noted, the call rests on the fitted dose curve; in most records, active means well fitted curve in the direction sought with a large enough effect in the repeat runs; inconclusive means weak or mixed curves; inactive means no such curve, though single readings can be large; an effect the other way counts as inactive or inconclusive.
On the % scale 0 is the no-effect control and ±100 the full control effect.

Sequence of Estrogen receptor beta (Homo sapiens) (Q92731 whole entry, looked up): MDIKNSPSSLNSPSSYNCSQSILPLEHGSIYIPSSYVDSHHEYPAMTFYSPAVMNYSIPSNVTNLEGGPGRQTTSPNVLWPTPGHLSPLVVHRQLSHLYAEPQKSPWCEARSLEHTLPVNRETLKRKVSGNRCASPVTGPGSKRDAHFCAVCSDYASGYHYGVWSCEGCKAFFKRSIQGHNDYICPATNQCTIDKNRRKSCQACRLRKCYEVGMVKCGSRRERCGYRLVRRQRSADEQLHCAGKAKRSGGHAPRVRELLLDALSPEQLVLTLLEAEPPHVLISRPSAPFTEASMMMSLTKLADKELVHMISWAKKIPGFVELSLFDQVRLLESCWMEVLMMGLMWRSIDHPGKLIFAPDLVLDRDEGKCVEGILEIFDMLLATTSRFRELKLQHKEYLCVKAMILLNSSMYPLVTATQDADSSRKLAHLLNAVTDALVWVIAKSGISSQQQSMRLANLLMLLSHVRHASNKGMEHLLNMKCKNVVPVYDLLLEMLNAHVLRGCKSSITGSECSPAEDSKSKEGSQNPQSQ
Sequence of Thyrotropin-releasing hormone receptor (Homo sapiens) (P34981 whole entry, looked up): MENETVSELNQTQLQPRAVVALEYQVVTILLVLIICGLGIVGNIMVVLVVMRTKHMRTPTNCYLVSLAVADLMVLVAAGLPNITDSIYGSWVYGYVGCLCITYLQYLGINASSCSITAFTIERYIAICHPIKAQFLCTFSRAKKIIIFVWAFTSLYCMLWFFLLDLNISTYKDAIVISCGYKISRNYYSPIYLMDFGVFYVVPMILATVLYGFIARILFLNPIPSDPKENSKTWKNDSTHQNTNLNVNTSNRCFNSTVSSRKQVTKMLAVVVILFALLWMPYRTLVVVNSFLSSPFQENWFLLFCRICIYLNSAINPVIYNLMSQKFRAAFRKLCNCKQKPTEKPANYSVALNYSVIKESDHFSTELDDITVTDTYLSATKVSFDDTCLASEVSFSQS
Sequence of Progesterone receptor (Homo sapiens) (P06401 whole entry, looked up): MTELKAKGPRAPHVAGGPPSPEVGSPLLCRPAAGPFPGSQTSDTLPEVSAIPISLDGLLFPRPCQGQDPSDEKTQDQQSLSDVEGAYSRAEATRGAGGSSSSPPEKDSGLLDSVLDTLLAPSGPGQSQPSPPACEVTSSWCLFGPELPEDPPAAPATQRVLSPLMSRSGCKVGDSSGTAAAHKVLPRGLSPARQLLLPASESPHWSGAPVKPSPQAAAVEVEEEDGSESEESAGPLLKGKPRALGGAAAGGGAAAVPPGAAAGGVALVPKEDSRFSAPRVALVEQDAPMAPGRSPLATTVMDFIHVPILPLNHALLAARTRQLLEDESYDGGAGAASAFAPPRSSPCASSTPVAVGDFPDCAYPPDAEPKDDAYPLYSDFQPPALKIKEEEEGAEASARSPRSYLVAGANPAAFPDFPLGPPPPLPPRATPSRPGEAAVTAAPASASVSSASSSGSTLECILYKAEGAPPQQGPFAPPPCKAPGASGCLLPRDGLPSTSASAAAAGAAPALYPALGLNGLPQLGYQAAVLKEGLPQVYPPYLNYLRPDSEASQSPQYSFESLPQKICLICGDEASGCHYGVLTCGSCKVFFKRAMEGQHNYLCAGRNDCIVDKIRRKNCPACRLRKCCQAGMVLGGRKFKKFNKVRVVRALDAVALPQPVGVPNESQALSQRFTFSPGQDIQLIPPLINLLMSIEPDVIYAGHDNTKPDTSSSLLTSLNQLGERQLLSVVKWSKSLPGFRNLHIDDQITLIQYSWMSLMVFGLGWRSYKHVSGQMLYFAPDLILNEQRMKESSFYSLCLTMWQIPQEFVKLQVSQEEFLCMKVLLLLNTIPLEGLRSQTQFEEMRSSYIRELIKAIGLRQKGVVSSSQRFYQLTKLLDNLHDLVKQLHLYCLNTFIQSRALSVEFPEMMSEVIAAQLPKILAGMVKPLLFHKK
Sequence of Estrogen receptor (Homo sapiens) (P03372 whole entry, looked up): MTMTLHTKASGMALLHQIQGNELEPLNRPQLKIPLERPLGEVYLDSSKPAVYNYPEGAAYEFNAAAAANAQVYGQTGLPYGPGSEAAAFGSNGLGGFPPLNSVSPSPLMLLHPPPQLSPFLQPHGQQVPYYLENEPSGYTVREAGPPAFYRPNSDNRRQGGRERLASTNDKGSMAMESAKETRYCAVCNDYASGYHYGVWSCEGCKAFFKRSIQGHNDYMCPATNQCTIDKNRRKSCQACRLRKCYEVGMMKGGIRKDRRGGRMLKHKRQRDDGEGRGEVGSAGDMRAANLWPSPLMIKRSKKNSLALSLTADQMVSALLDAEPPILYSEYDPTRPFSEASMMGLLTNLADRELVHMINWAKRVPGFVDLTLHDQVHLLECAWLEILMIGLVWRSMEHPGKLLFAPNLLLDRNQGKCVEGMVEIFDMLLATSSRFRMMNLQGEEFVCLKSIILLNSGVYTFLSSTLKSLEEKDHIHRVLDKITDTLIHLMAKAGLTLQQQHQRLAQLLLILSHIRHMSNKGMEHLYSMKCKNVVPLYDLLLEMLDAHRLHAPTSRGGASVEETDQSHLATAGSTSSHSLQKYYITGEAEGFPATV
Sequence of Thyrotropin receptor (Homo sapiens) (P16473 whole entry, looked up): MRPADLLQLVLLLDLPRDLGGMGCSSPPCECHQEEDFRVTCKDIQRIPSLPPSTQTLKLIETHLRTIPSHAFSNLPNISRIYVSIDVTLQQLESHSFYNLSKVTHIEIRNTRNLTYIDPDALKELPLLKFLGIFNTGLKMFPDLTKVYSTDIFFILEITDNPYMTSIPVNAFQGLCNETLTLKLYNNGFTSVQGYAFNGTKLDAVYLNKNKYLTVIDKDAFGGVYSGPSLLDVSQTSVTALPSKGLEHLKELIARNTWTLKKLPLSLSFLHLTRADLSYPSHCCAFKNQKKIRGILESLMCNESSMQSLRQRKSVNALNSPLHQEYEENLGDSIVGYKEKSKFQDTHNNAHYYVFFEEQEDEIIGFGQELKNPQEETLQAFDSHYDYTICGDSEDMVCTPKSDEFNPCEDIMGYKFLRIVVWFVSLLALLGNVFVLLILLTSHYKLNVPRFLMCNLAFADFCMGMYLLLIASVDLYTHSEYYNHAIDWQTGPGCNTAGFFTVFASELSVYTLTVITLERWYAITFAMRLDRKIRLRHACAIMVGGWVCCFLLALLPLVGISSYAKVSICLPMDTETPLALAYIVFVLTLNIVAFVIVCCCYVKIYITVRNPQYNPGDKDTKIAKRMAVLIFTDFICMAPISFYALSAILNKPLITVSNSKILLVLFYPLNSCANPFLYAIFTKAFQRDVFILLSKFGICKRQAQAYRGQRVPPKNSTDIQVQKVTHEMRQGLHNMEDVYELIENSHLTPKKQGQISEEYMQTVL

As for `C=C(C)C(=O)OCCCCCC`, the compound was classed as inactive in test [1], in test [6], in test [7], in test [13] and in [14]. Besides, the Potency result in test [2], in test [3], in test [4], in test [5], in test [8] and in test [9] was “inactive” in each case. For the same compound, the Potency entry in [10], in test [11] and in test [12] was “inactive” throughout.
With `CC(C)(N=C=O)c1cccc(C(C)(C)N=C=O)c1`, the compound was called inactive in test [1], in test [6], in test [7], in test [13] and in test [14]. Moreover, the Potency entry in test [2], in test [4], in test [8], in [9], in test [10] and in test [11] was “inactive” in each case. Also, the Potency result in [15], in [16] and in test [12] was “inactive” each time. Besides, the Potency in [3] was 68 µM (active) and inactive.
For `CC#C[C@]1(O)CC[C@H]2[C@@H]3CCC4=CC(=O)CCC4=C3[C@@H](c3ccc(N(C)C)cc3)C[C@@]21C`, the outcome in test [1], in [6], in [7] and in test [14] was inactive. Moreover, the Potency result in test [17], in test [4], in [5], in [8], in test [9] and in test [11] was “inactive” each time. Moreover, the Potency result in test [16] and in test [12] was “inactive” each time.
In the case of `CCC(=O)O`, the call in test [1] and in test [13] was inactive. Also, the Potency entry in test [2], in test [18], in [3], in test [4], in test [5] and in test [8] was “inactive” in each case. In addition, the Potency entry in test [11], in test [16] and in test [12] was “inactive” throughout. Besides, the activity change, negative = cytotoxicity in [15] is -3.72% [at 19 µM] (inactive).
Take `CCOC(=O)[C@H](CCc1ccccc1)N[C@@H](C)C(=O)N1Cc2ccccc2C[C@H]1C(=O)O`: the call in [1] and in test [13] was inactive. Further, the Potency result in test [2] was “inactive and 16.8 µM (active)”. Further, the Potency entry in test [17], in test [3], in [4], in test [5], in test [8] and in test [9] was “inactive” throughout. Moreover, the Potency entry in test [11], in [16] and in test [12] was “inactive” throughout.
With `CC(C)Cc1ccccc1`, the result in [1], in test [6], in test [7], in test [13] and in test [14] was inactive. The Potency result in test [2], in [18], in [3], in test [4], in test [5] and in test [8] was “inactive” each time. The Potency entry in [9], in test [10], in test [11], in [15], in test [16] and in test [12] was “inactive” throughout.
`OC[C@@H](O)[C@@H](O)[C@H](O)[C@@H](O)CO`: the compound was classed as inactive in test [1], in test [6], in test [7] and in [13]. The Potency entry in [2], in [18], in test [3], in test [4], in test [5] and in [8] was “inactive” each time. The Potency entry in [9], in [10], in test [11], in test [16] and in [12] was “inactive” each time.
As to `Cc1cc(O)cc(C)c1Cl`, the result in [1], in [6], in test [7], in [13] and in test [14] was inactive. Besides, the Potency in test [2] was 3.06 µM (active). Also, the Potency result in test [17], in test [3], in test [4], in test [8], in test [9] and in test [10] was “inactive” in each case. The Potency result in test [11], in test [16] and in [12] was “inactive” throughout.

The record behind these values is PubChem BioAssay (Tox21).
